# Source: PubChem BioAssay
# D1 potentiator: potentiators of human D1 dopamine receptor | HEK293 TREx D1 cells, calcium flux, dopamine EC20 potentiation | potentiation, % at 10 µM | AID 504651 | 0.036% of 360,000 active; in the data active = potentiation above about 30%
# D1 antag: human D1 dopamine receptor antagonism; P21728; HEK293 TREx D1 cells, calcium flux, dopamine EC80; hits give low values; activity change, negative = inhibition, % at 10 µM; 3.2% of 360,000 active; in the data active = activity change below about -30%
#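 Antagonism measured as reduced calcium response to an EC80 dopamine addition following 180 s compound pre-read; cells were inducible HEK293 Trex D1 plated overnight at 30 C, read kinetically at 1 cycle/sec.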
# DRD3 agonist: activates the human D3 dopamine receptor | AID 652048 | P35462 | 0.58% of 410,000 active | D3R DiscoveRx beta-arrestin cells, luminescence, 90 min | max activation, %; in the data active = max activation above about 30%
# Target sequence (P35462 whole entry, looked up): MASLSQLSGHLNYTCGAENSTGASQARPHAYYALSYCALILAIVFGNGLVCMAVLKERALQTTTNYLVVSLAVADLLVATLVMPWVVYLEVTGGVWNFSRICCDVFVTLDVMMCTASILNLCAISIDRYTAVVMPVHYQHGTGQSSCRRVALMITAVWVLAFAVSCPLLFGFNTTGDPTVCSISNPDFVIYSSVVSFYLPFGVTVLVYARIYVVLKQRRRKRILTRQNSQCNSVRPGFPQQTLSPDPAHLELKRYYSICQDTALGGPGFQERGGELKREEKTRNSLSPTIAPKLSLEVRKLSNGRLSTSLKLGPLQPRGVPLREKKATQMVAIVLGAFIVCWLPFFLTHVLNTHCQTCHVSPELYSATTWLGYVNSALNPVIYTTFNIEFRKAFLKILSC
#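 Cells at 1500/well, incubated overnight, then treated with pinned compounds (dopamine as control) for 90 min at 37 degrees C. DiscoveRx reagent added for 30 - 60 minutes at room temperature; luminescence read.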
# D1 agonist: agonists of human D1 dopamine receptor | P21728 | HEK293 T-REx D1 cells, calcium flux, agonist mode | activation, % at 2 µM | 1% of 360,000 active | AID 504660; in the data active = activation above about 30%
#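 Inducible HEK293 T-REx D1 cells, force-coupled to calcium signalling, were plated at 4000 cells/well with tetracycline and held overnight at 30 C. After no-wash calcium dye loading, compound-evoked calcium rise over 180 s flagged agonists.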
# D3 antag: blocks the human D3 dopamine receptor | P35462 | D3R cells, DiscoveRx beta-arrestin luminescence, antagonist mode; hits give low values | max response, negative = inhibition, % | 2.5% of 360,000 active | AID 652054; in the data active = max response below about -50%; inconclusive = no clear call, values can overlap the other calls
#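 Cells plated overnight at 1500 cells/well, then exposed to library compounds with dopamine controls for 90 minutes at 37 degrees C. DiscoveRx reagent added for 30–60 minutes at room temperature; luminescence read, quantitative HTS format.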
# Numbers stand for hits; - = inactive; ? = inconclusive; . = no result given; ! = not active in a repeat. Rows were chosen to be rich in hits. Some 6% of all compounds tested hit in one or more screens of this group.
SMILES,D1 potentiator,D1 antag,DRD3 agonist,D1 agonist,D3 antag
Cc1ccccc1NS(=O)(=O)c1ccc(Br)s1,-,-,-,50,.
c1nc(N2CCN(Cc3ccc4c(c3)OCO4)CC2)c2[nH]cnc2n1,-,-,-,-,-62.0
Cn1c(CCN2CCCCC2)nc2cc(NS(=O)(=O)c3ccc(F)cc3)ccc21,-,-,-,-,-65.9
COC(=O)COc1ccc(S(=O)(=O)Nc2ccccc2SC)cc1,-,-,-,-,-
COC(=O)CSc1[nH]c2ccc(Br)cc2c1[N+](=O)[O-],-,-,-,-,-
COC(=O)[C@]12CCCCC=C1N(Cc1ccc(Cl)cc1Cl)C(=O)[C@H](CC(=O)NCCc1ccccc1OC)C2,.,.,-,.,-
Cn1c(=O)c(-c2ccccc2)cc2ccccc21,.,.,47,.,-
O=S(=O)(c1ccc2[nH]c3c(c2c1)CCCCC3)N1CCN(c2cccc(Cl)c2)CC1,-,-,-,-,.
CCc1nn(CC(=O)NCc2ccco2)c(=O)c2cc3cc(F)ccc3n12,-,-,-,-,.
Cc1ccc(-n2c(SCC(=O)N3CCCc4ccccc43)nc3c([nH]c4ccccc43)c2=O)cc1,-,-,-,-,.
CCOC(=O)[C@H]1[C@H]2COc3ccc(C)cc3[C@@H]2N2C(=O)c3ccc(C)cc3NC(=O)[C@@]12C,-,-,-,-,-
CCOc1ccc(-c2nnc(SCC(=O)NCc3ccccc3Cl)o2)cc1,-,-,-,-,.
Cc1ccccc1Nc1nnc(SCc2cc(=O)n3ccsc3n2)s1,-,-54,46,-,-
CC(=O)c1ccc(C(=O)Nc2sc3c(c2C(N)=O)CCN(Cc2ccccc2)C3)cc1,-,-,.,63,.
COc1ccc(CNC(=O)c2cc(-c3cccs3)nc3ccccc23)c(OC)c1,-,-46.3,-,-,.
CC(C(=O)Nc1ccc(F)c(F)c1F)N(C)CC(=O)Nc1ccccc1Br (configuration not stated),-,-31,-,-,-
CC(=O)CC1(O)C(=O)N(CN2CCN(c3ccccc3)CC2)c2ccccc21 (configuration not stated),-,-,-,-,-58
CSc1nc(N)nc2c1ncn2CC(=O)N[C@H](C)c1cccc2ccccc12,.,.,-,.,-
Cc1ccc(N=C2NC(=O)S/C2=C\c2ccco2)cc1,-,-36,-,-,?
CCN(CC)C(=O)c1ccc2nc3ccccc3nc2c1,-,-,-,-,-63
CC1CN(C(=O)N2c3ccccc3Sc3ccccc32)CC(C)O1 (configuration not stated),-,-33,-,-,-
Cc1ccc(NC(=S)NNC(=O)c2c(Cl)c(C)nn2C)cc1,-,-,-,-,-
COc1ccc(N2CCN(C(=O)c3cnn(-c4ccc(OC)cc4)c3C3CCN(C(=O)OC(C)(C)C)CC3)CC2)cc1,-,-31,-,-,.
COc1ccc(Cn2ccnc2SCC(=O)Nc2ccccc2F)cc1,-,-31,-,-,-
O=C(Nc1nnc(N2CCCCCC2)s1)c1cc(-c2ccc(Br)cc2)on1,-,-48,-,-,-
SMILES,D1 potentiator,D1 antag,DRD3 agonist,D1 agonist,D3 antag
CCOC(=O)C1CCCN(CC(=O)Nc2c(C(=O)OC)[nH]c3ccccc23)C1 (configuration not stated),-,-,-,-,-
CCOC(=O)c1nnc(-c2cccs2)nc1Oc1ccccc1C(=O)OC,-,-,-,-,-
O=C1C(=Cc2ccccn2)CCc2ccccc21,.,.,-,.,-67.2
O=S1(=O)N=C(N2CCN(Cc3ccccc3)CC2)c2ccccc21,-,-,-,-,-
Cc1cc(C)c2nc(C)cc(Nc3cccc(C(=O)O)c3)c2c1,-,-,-,-,.
CCCCC[C@@H](C)N1C[C@H](COCc2ccccc2)Oc2cc(N3CCC[C@H]3C(N)=O)ccc2S1(=O)=O,.,.,-,.,-
COc1ccccc1N1CCN(C(=O)c2ccc(Nc3nc4ccccc4n4nnnc34)cc2)CC1,-,-,-,-,.
CCCc1nc2ccccc2n1CCOc1ccccc1,-,-49,-,-,-62
CCOc1ccc(-c2nnc(SCC(=O)Nc3cc(F)ccc3F)o2)cc1,-,-,-,-,.
CSc1ccc(S(=O)(=O)Nc2c(C)cccc2C)cc1,-,-,-,-,-166
COc1ccc(-c2nc(C)c(CCNC(=O)C(=O)Nc3cc(C)cc(C)c3)s2)cc1OC,-,-,-,-,.
COc1ccccc1Nc1nc(N)nc(CN2CCC(Cc3ccccc3)CC2)n1,-,-,-,-,-58.9
CNc1nc(Nc2ccc(C(C)=O)cc2)nc(OC(C(F)(F)F)C(F)(F)F)n1,-,-30.8,-,-,-
O=C(NCCCN1CCOCC1)c1ccc(CS(=O)(=O)Cc2ccccc2Cl)o1,-,-45,-,-,-
CC(C)CC(C(=O)NC(=O)NCc1ccccc1)N1C(=O)c2ccccc2C1=O (configuration not stated),-,-78.8,-,-,-
Cc1ccc(CNC(=O)C(C(C)C)N2Cc3ccccc3C2=O)cc1 (configuration not stated),-,-,-,-,.
O=C(NCCN1CCN(c2ccccc2F)CC1)C1CCCN(S(=O)(=O)c2cnc[nH]2)C1 (configuration not stated),.,-45,-,-,-56
Cc1ccc(-c2nnn(CC(=O)N(c3ccccc3F)C(C(=O)NC3CCCC3)c3ccncc3)n2)o1 (configuration not stated),-,-,-,-,?
CCCCCCN1CCN(C2CN(Cc3ccc(C)cc3)S(=O)(=O)C2)CC1 (configuration not stated),.,.,-,.,-
CC(=O)Nc1cccc(-c2nc3ccccc3[nH]2)c1,-,-,-,-,-
O=C(Nc1ccc(F)cc1)C(c1ccccc1)N1CCN(c2cccc(C(F)(F)F)n2)CC1 (configuration not stated),.,.,-,.,-
O=C(COC(=O)/C=C/C(=O)OCC(=O)NC12CC3CC(CC(C3)C1)C2)NC12CC3CC(CC(C3)C1)C2,-,-,-,-,-59
CC(C)(C)c1ccc(-n2nc(C#N)c(Cl)cc2=O)cc1,-,-41,-,-,-95
Cc1cccn2c(=O)cc(COc3ccc(NC(=O)C(C)C)cc3)nc12,-,-,-,-,.
O=c1[nH]c(CN2CCN(c3ccc(O)cc3)CC2)nc2scc(-c3ccc(Cl)cc3)c12,-,-33,98,-,-
COc1ccc(CN2CCN(Cc3c[nH]c4ccccc34)CC2)cc1OC,.,.,-,.,-51.7
O=C(c1ccccc1)N1CCN(Cc2c[nH]c3ccccc23)CC1,-,-,-,-,-85
Cc1ccccc1C(=NCCCN(C)C)c1ccccc1C,-,-,-,-,-75.3
